# From PubChem BioAssay AID1159580 (chemical genetic matrix, 2015)
# Among all 5,500 compounds or so, about 2,000 (36%) were called active. Not shown: some 18% with an inconclusive outcome. This is one part of the list. Unmarked numbers belong to inactive results. Cut-off read from the data, not from the text of the source: active = normalized growth mostly below about 0.91 (no sharp cut-off); inconclusive = no clear call, values can overlap the other calls; inactive = mostly above about 0.92.
# Test: chemical genetic growth profiling, strain panel (AID 1159580);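 note: tested at 20 µM; growth read once vehicle control cultures reached saturation at 30 °C; 1 = growth at the plate median or of vehicle wells; lower values mean less growth of the strain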
# Settings: growth OD
structure (smiles),measurement,setting,value
Fc1ccc(C(c2ccccc2)(c2ccccc2F)n2ccnc2)cc1 (stereo unspecified),normalized growth,"S. cerevisiae deletion strains, locus YAL013W, strain DEP1, stronger effect = lower value",0.0872 (active)
same,normalized growth,"S. cerevisiae deletion strains, locus YBR021W, strain FUR4, stronger effect = lower value",0.19 (active)
same,normalized growth,"S. cerevisiae deletion strains, locus YBR229C, strain ROT2, stronger effect = lower value",0.0785 (active)
same,normalized growth,"S. cerevisiae deletion strains, locus YCL029C, strain bik1, stronger effect = lower value",0.0815 (active)
same,normalized growth,"S. cerevisiae deletion strains, locus YDL035C, strain GPR1, stronger effect = lower value",0.0631 (active)
same,normalized growth,"S. cerevisiae deletion strains, locus YDL074C, strain BRE1, stronger effect = lower value",0.147 (active)
same,normalized growth,"S. cerevisiae deletion strains, locus YDL101C, strain DUN1, stronger effect = lower value",0.0698 (active)
same,normalized growth,"S. cerevisiae deletion strains, locus YDL134C, strain PPH21, stronger effect = lower value",0.0588 (active)
same,normalized growth,"S. cerevisiae deletion strains, locus YDL185W, strain tfp1, stronger effect = lower value",0.0581 (active)
same,normalized growth,"S. cerevisiae deletion strains, locus YDL192W, strain arf1, stronger effect = lower value",0.0867 (active)
same,normalized growth,"S. cerevisiae deletion strains, locus YDR101C, strain arx1, stronger effect = lower value",0.0775 (active)
same,normalized growth,"S. cerevisiae deletion strains, locus YDR150W, strain NUM1, stronger effect = lower value",0.0798 (active)
same,normalized growth,"S. cerevisiae deletion strains, locus YDR162C, strain NBP2, stronger effect = lower value",0.0536 (active)
same,normalized growth,"S. cerevisiae deletion strains, locus YDR318W, strain mcm21, stronger effect = lower value",0.082 (active)
same,normalized growth,"S. cerevisiae deletion strains, locus YDR388W, stronger effect = lower value",0.0787 (active)
same,normalized growth,"S. cerevisiae deletion strains, locus YDR502C, strain sam2, stronger effect = lower value",0.079 (active)
same,normalized growth,"S. cerevisiae deletion strains, locus YEL061C, strain CIN8, stronger effect = lower value",0.063 (active)
same,normalized growth,"S. cerevisiae deletion strains, locus YER110C, stronger effect = lower value",0.112 (active)
same,normalized growth,"S. cerevisiae deletion strains, locus YER155C, strain BEM2, stronger effect = lower value",0.097 (active)
same,normalized growth,"S. cerevisiae deletion strains, locus YER167W, strain BCK2, stronger effect = lower value",0.0563 (active)
same,normalized growth,"S. cerevisiae deletion strains, locus YGL078C, strain dbp3, stronger effect = lower value",0.111 (active)
same,normalized growth,"S. cerevisiae deletion strains, locus YGL086W, strain mad1, stronger effect = lower value",0.0673 (active)
same,normalized growth,"S. cerevisiae deletion strains, locus YGL248W, strain PDE1, stronger effect = lower value",0.0531 (active)
same,normalized growth,"S. cerevisiae deletion strains, locus YGR078C, strain PAC10, stronger effect = lower value",0.0703 (active)
same,normalized growth,"S. cerevisiae deletion strains, locus YGR135W, strain pre9, stronger effect = lower value",0.0937 (active)
same,normalized growth,"S. cerevisiae deletion strains, locus YGR229C, strain SMI1, stronger effect = lower value",0.0699 (active)
same,normalized growth,"S. cerevisiae deletion strains, locus YGR252W, strain gcn5, stronger effect = lower value",0.179 (active)
same,normalized growth,"S. cerevisiae deletion strains, locus YHR030C, strain SLT2, stronger effect = lower value",0.0565 (active)
same,normalized growth,"S. cerevisiae deletion strains, locus YHR079C, strain IRE1 (second series), stronger effect = lower value",0.0811 (active)
same,normalized growth,"S. cerevisiae deletion strains, locus YHR094C, strain hxt1, stronger effect = lower value",0.0819 (active)
same,normalized growth,"S. cerevisiae deletion strains, locus YHR129C, strain ARP1, stronger effect = lower value",0.0647 (active)
same,normalized growth,"S. cerevisiae deletion strains, locus YHR200W, strain rpn10, stronger effect = lower value",0.101 (active)
same,normalized growth,"S. cerevisiae deletion strains, locus YIL066C, strain RNR3, stronger effect = lower value",0.054 (active)
same,normalized growth,"S. cerevisiae deletion strains, locus YIL073C, strain SPO22, stronger effect = lower value",0.128 (active)
same,normalized growth,"S. cerevisiae deletion strains, locus YIL125W, strain kgd1, stronger effect = lower value",0.14 (active)
same,normalized growth,"S. cerevisiae deletion strains, locus YIR030C, strain dcg1, stronger effect = lower value",0.0795 (active)
same,normalized growth,"S. cerevisiae deletion strains, locus YJL095W, strain BCK1, stronger effect = lower value",0.0549 (active)
same,normalized growth,"S. cerevisiae deletion strains, locus YJL134W, strain LCB3, stronger effect = lower value",0.0651 (active)
same,normalized growth,"S. cerevisiae deletion strains, locus YJL168C, strain set2, stronger effect = lower value",0.0832 (active)
same,normalized growth,"S. cerevisiae deletion strains, locus YJL187C, strain SWE1 (second series), stronger effect = lower value",0.0603 (active)
same,normalized growth,"S. cerevisiae deletion strains, locus YJR043C, strain POL32, stronger effect = lower value",0.0763 (active)
same,normalized growth,"S. cerevisiae deletion strains, locus YJR075W, strain HOC1, stronger effect = lower value",0.0813 (active)
same,normalized growth,"S. cerevisiae deletion strains, locus YKL009W, strain mrt4, stronger effect = lower value",0.4 (active)
same,normalized growth,"S. cerevisiae deletion strains, locus YKL068W, stronger effect = lower value",0.178 (active)
same,normalized growth,"S. cerevisiae deletion strains, locus YKL085W, strain MDH1 (second series), stronger effect = lower value",0.126 (active)
same,normalized growth,"S. cerevisiae deletion strains, locus YKL085W, strain MDH1, stronger effect = lower value",0.126 (active)
same,normalized growth,"S. cerevisiae deletion strains, locus YKL190W, strain CNB1, stronger effect = lower value",0.0509 (active)
same,normalized growth,"S. cerevisiae deletion strains, locus YKR001C, strain vps1, stronger effect = lower value",0.0897 (active)
same,normalized growth,"S. cerevisiae deletion strains, locus YLR039C, strain RIC1, stronger effect = lower value",0.191 (active)
same,normalized growth,"S. cerevisiae deletion strains, locus YLR058C, strain SHM2, stronger effect = lower value",0.0587 (active)
same,normalized growth,"S. cerevisiae deletion strains, locus YLR102C, strain apc9, stronger effect = lower value",0.0876 (active)
same,normalized growth,"S. cerevisiae deletion strains, locus YLR262C, strain YPT6, stronger effect = lower value",0.23 (active)
same,normalized growth,"S. cerevisiae deletion strains, locus YLR268W, strain sec22, stronger effect = lower value",0.0794 (active)
same,normalized growth,"S. cerevisiae deletion strains, locus YLR330W, strain CHS5, stronger effect = lower value",0.0657 (active)
same,normalized growth,"S. cerevisiae deletion strains, locus YLR342W, strain FKS1 (second series), stronger effect = lower value",0.0856 (active)
same,normalized growth,"S. cerevisiae deletion strains, locus YLR371W, strain rom2, stronger effect = lower value",0.0813 (active)
same,normalized growth,"S. cerevisiae deletion strains, locus YLR418C, strain cdc73, stronger effect = lower value",0.127 (active)
same,normalized growth,"S. cerevisiae deletion strains, locus YML016C, strain PPZ1, stronger effect = lower value",0.0591 (active)
same,normalized growth,"S. cerevisiae deletion strains, locus YML032C, strain rad52, stronger effect = lower value",0.104 (active)
same,normalized growth,"S. cerevisiae deletion strains, locus YML124C, strain tub3, stronger effect = lower value",0.0796 (active)
same,normalized growth,"S. cerevisiae deletion strains, locus YMR078C, strain ctf18, stronger effect = lower value",0.101 (active)
same,normalized growth,"S. cerevisiae deletion strains, locus YMR223W, strain ubp8, stronger effect = lower value",0.0885 (active)
same,normalized growth,"S. cerevisiae deletion strains, locus YMR263W, strain SAP30, stronger effect = lower value",0.108 (active)
same,normalized growth,"S. cerevisiae deletion strains, locus YMR307W, strain GAS1, stronger effect = lower value",0.129 (active)
same,normalized growth,"S. cerevisiae deletion strains, locus YNL067W, strain RPL9B, stronger effect = lower value",0.0623 (active)
same,normalized growth,"S. cerevisiae deletion strains, locus YNL128W, strain TEP1, stronger effect = lower value",0.0794 (active)
same,normalized growth,"S. cerevisiae deletion strains, locus YNL153C, strain GIM3, stronger effect = lower value",0.0592 (active)
same,normalized growth,"S. cerevisiae deletion strains, locus YNL233W, strain BNI4, stronger effect = lower value",0.0673 (active)
same,normalized growth,"S. cerevisiae deletion strains, locus YNL250W, strain rad50, stronger effect = lower value",0.133 (active)
same,normalized growth,"S. cerevisiae deletion strains, locus YNL271C, strain bni1, stronger effect = lower value",0.114 (active)
same,normalized growth,"S. cerevisiae deletion strains, locus YNL298W, strain CLA4, stronger effect = lower value",0.0847 (active)
same,normalized growth,"S. cerevisiae deletion strains, locus YNL307C, strain MCK1, stronger effect = lower value",0.0726 (active)
same,normalized growth,"S. cerevisiae deletion strains, locus YNL322C, strain KRE1, stronger effect = lower value",0.0639 (active)
same,normalized growth,"S. cerevisiae deletion strains, locus YNR052C, strain pop2, stronger effect = lower value",0.0915 (active)
same,normalized growth,"S. cerevisiae deletion strains, locus YOL006C, strain TOP1, stronger effect = lower value",0.104 (active)
same,normalized growth,"S. cerevisiae deletion strains, locus YOL012C, strain htz1",0.208
same,normalized growth,"S. cerevisiae deletion strains, locus YOL147C, strain pex11, stronger effect = lower value",0.0687 (active)
same,normalized growth,"S. cerevisiae deletion strains, locus YOR061W, strain CKA2, stronger effect = lower value",0.077 (active)
same,normalized growth,"S. cerevisiae deletion strains, locus YOR069W, strain VPS5, stronger effect = lower value",0.0662 (active)
same,normalized growth,"S. cerevisiae deletion strains, locus YOR136W, strain idh2, stronger effect = lower value",0.0938 (active)
same,normalized growth,"S. cerevisiae deletion strains, locus YOR144C, strain elg1, stronger effect = lower value",0.076 (active)
same,normalized growth,"S. cerevisiae deletion strains, locus YOR184W, strain ser1, stronger effect = lower value",0.094 (active)
same,normalized growth,"S. cerevisiae deletion strains, locus YOR316C, strain cot1, stronger effect = lower value",0.0765 (active)
same,normalized growth,"S. cerevisiae deletion strains, locus YPL055C, strain LGE1, stronger effect = lower value",0.0913 (active)
same,normalized growth,"S. cerevisiae deletion strains, locus YPL241C, strain CIN2, stronger effect = lower value",0.0643 (active)
same,normalized growth,"S. cerevisiae deletion strains, locus YPR119W, strain clb2, stronger effect = lower value",0.0897 (active)
same,normalized growth,"S. cerevisiae deletion strains, locus YPR141C, strain kar3, stronger effect = lower value",0.24 (active)
same,normalized growth,"S. cerevisiae deletion strains, locus YPR163C, strain tif3, stronger effect = lower value",0.0819 (active)
same,normalized growth,"S. cerevisiae deletion strains, locus YPR167C, strain met16, stronger effect = lower value",0.0807 (active)
same,normalized growth,"S. cerevisiae deletion strains, strain wtn01, stronger effect = lower value",0.1 (active)
same,normalized growth,"S. cerevisiae strains, strain wild type, stronger effect = lower value",0.0558 (active)
